Screening data (PubChem)
rCAG binder – r(CAG) repeat RNA binding | TO-PRO-1 dye displacement fluorescence | inhibition, % at 3 µM | hit rate 1.3% among 370,000 | AID 651821;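 active = inhibition above the plate cutoff, the mean of all test compounds on that plate plus 3 SD, cut at about 35% in these data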;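 note: higher means more dye released from RNA so lower well fluorescence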
DSG3 Ab inh – inhibitors of pemphigus antibody binding to human desmoglein-3 | P32926 | DSG3-coupled beads, scFv-anti-DSG3-GFP binding, flow cytometry; stronger effect = lower value | binding (percent of control), % at 10 µM | hit rate 0.48% among 310,000;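 active = binding more than 3 SD below its plate's average and above zero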
ADAM10 inh – inhibitors of human ADAM10; O14672; recombinant ADAM10, EDANS/DABCYL FRET peptide cleavage, 3 h; inhibition, % at 7 µM; hit rate 0.62% among 370,000; AID 720582;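 active = inhibition above a per-campaign cutoff equal to the mean of compounds falling between control-based bounds plus 3 SD, cut at about 20% in these data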
ADAM17 inh – inhibits human ADAM17 | hit rate 0.83% among 370,000 | P78536 | AID 720648 | recombinant ADAM17, EDANS/DABCYL FRET peptide cleavage | inhibition, % at 6.95 µM;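 active = inhibition above the mean of compounds lying between control limits plus 3 SD, set per campaign, cut at about 8.5% in these data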
proKLK7 act – proKLK7 (human) activation, primary screen; activation, % at 7 µM; hit rate 0.9% among 370,000; purified proKLK7, EDANS-DABCYL substrate fluorescence; 100% is mature enzyme control, 0% vehicle; P49862;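 active = activation above the mean of all tested compounds plus 3 SD, computed per campaign excluding outliers beyond control limits, cut at about 13% in these data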
Target sequence (P49862 whole entry, looked up): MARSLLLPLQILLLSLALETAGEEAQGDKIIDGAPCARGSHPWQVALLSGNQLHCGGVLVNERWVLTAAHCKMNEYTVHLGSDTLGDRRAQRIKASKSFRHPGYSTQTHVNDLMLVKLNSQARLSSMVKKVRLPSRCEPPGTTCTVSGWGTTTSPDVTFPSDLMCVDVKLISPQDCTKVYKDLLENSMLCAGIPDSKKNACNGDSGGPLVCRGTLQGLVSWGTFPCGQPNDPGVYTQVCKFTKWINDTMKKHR
MPTP inh – inhibitors of mitochondrial permeability transition pore; isolated mouse mitochondria, Ca2+ swelling absorbance, 30 min; inhibition, % at 10 µM; hit rate 1.4% among 360,000; AID 602449;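 active = inhibition of 50% or more, scaled per plate between neutral and stimulator controls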
ADAM10 confirm – human ADAM10 inhibition, confirmation; shares compounds with ADAM10 inh; ADAM10 QFRET peptide cleavage, EDANS fluorescence; inhibition, % at 6.95 µM; hit rate 1% among 2,100;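 active = inhibition above about 20% chosen separately for each screening run, limit read from the data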
ADAM17 ctr – inhibits human ADAM17 in ADAM10 exosite counter-screen | shares compounds with ADAM10 inh | hit rate 0.5% among 2,100 | inhibition, % at 6.95 µM | ADAM17 QFRET peptide cleavage, EDANS fluorescence | AID 743214;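 active = mean triplicate inhibition above the solvent-only control wells' mean plus 3 SD, cut at about 12% in these data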
Of the large screens only hits and unclear results are named; the others gave an inactive call (follow-up assays come after a bar, where shown). An excerpt weighted towards active compounds, which were near 4.7% of everything screened.

O=C(Nc1cccc2ccccc12)c1ccccc1NS(=O)(=O)c1cccc2cccnc12	none
Cc1ccc(NC(=O)CSc2nc(NS(=O)(=O)c3ccc(C)cc3)cc(=O)[nH]2)cc1	ADAM10 inh 23.0 | ADAM10 confirm inactive | ADAM17 ctr inactive
C[C@H](CO)N1C[C@H](C)[C@@H](CN(C)S(=O)(=O)c2ccc(-c3ccccc3)cc2)OCc2cn(nn2)CCCC1=O	none (no result: DSG3 Ab inh)
O=C1N(Cc2ccccc2)c2ccc(Br)cc2[C@]12C[C@H](O)CO2	none (no result: DSG3 Ab inh)
CC(C)(C)NC(=O)C(c1cccc2ccccc12)n1c(=O)c(-c2ccccc2)nc2ccccc21 (stereo not given)	none (no result: DSG3 Ab inh)
OCC1(Cc2ccccc2F)CCCN(CCc2ccccc2)C1 (stereo not given)	ADAM10 inh 23 | ADAM10 confirm inactive | ADAM17 ctr inactive
O=C(NNC(=O)c1cc(-c2cccc(Br)c2)nc2ccccc12)c1csc(N2CCOCC2)n1	ADAM10 inh 22 | ADAM10 confirm inactive | ADAM17 ctr inactive
COC(=O)[C@]12C[C@H](CC(=O)NCC3CCCCC3)C(=O)N(Cc3ccccc3)C1=C[C@H](COCc1ccccc1)O[C@@H]2C	none (no result: DSG3 Ab inh, MPTP inh)
COc1ccc(C2CC(=O)C(c3ccc(C(N)=O)cc3)=CN2Cc2ccccc2)cc1 (stereo not given)	none (no result: DSG3 Ab inh, MPTP inh)
CN1CCCCC(NC(=O)c2cccc([N+](=O)[O-])c2)C1=O (stereo not given)	none (no result: DSG3 Ab inh, MPTP inh)
CCN1C(=O)[C@H]2[C@@H](c3ccc(-c4cccc(Cl)c4)cc3)N[C@@](C)(C(=O)OC)[C@H]2C1=O	ADAM10 inh 24 | ADAM10 confirm inactive | ADAM17 ctr inactive
O=[N+]([O-])c1ccc(N/N=C/c2cccc(O)c2O)cc1	none
Clc1ccccc1C1CC(c2ccccc2)Nc2ncnn21 (stereo not given)	ADAM10 inh 92 | ADAM10 confirm inactive | ADAM17 ctr inactive
COc1ccc(S(=O)(=O)N2CCN(C(=O)c3ccc([N+](=O)[O-])o3)CC2)cc1	ADAM10 inh 21.0 | ADAM10 confirm inactive | ADAM17 ctr inactive
O=C(CC1CCCC1)N[C@H](C(=O)N1CCC[C@H]1C(=O)NC1CCCC1)C1CCCCC1	none (no result: DSG3 Ab inh, MPTP inh)
CC(Nc1nc(-c2ccccc2)nc2ccccc12)c1ccccc1 (stereo not given)	ADAM10 inh 29, ADAM17 inh 11 | ADAM10 confirm inactive | ADAM17 ctr inactive
CCn1nc(C(=O)OC(C(=O)c2c[nH]c3ccccc23)c2ccccc2)c2ccccc2c1=O (stereo not given)	ADAM10 inh 24 | ADAM10 confirm inactive | ADAM17 ctr inactive
COC1=CC(=O)OC(c2cccc(C#N)c2)C1 (stereo not given)	none (no result: DSG3 Ab inh)
NC(c1ccccc1)c1csc(NC(=O)Nc2ccccc2Oc2ccccc2)n1 (stereo not given)	none (no result: DSG3 Ab inh)
OC(c1ccccc1)(c1nc(-c2ccc(Cl)cc2)cs1)C(F)(F)F (stereo not given)	ADAM10 inh 23 (no result: DSG3 Ab inh) | ADAM10 confirm inactive | ADAM17 ctr inactive
ON=C1c2ccccc2-c2ccc(Br)cc21	ADAM10 inh 26 | ADAM10 confirm inactive | ADAM17 ctr inactive
N#Cc1cccc(-c2csc(C(O)(c3ccccc3)C(F)(F)F)n2)c1 (stereo not given)	ADAM10 inh 20 (no result: DSG3 Ab inh) | ADAM10 confirm inactive | ADAM17 ctr inactive
O=C(CSCc1cccc(Br)c1)N=Nc1c(O)[nH]c2ccccc12	none (no result: DSG3 Ab inh)
